# High-throughput results as filed in PubChem BioAssay.
# ID4 SMM = binders of human ID4 protein, primary screen, biochemical, small molecule microarray, single point | DNA-binding protein inhibitor ID-4 (Homo sapiens), P47928 | Flag-ID4 binding, fluorescence F/B | calls only | actives 1.2% (n = 31,000) | AID 624137, 2012; call rule not given here;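 further: a binder raises fluorescence above local background on the spot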
# Target sequence (P47928 whole entry, looked up): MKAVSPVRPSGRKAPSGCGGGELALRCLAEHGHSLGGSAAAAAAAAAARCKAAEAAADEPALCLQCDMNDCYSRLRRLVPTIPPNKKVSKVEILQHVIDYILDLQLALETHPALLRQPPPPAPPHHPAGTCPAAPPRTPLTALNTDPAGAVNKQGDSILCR
# STK33 kin inh = STK33 kinase inhibitors, primary screen, biochemical, luminescence, ADP-Glo, MBP substrate | Serine/threonine-protein kinase 33 (Homo sapiens), Q9BYT3 | inhibition, % at 12.5 µM | actives 0.44% (n = 27,000) | AID 2322, 2010; in the data active means inhibition above about 20%; inconclusive means no clear call, values can overlap the other calls
# p53 PUMA act = mutant p53 pathway re-activators, primary screen, cell-based, SW480, luciferase, single point, HTS | activation, % at 9.98 µM | actives 1.5% (n = 28,000) | AID 624151, 2012 | SW480 PUMA-promoter luciferase, p53 mutant reactivation; in the data active means activation above about 52%; inconclusive means no clear call, values can overlap the other calls
# Numbers stand for hits; n = inactive; u = inconclusive; x = not tested or not shown; + = active, no number. Rows were chosen to be rich in hits. Some 2.1% of all compounds tested hit in one or more screens of this group.
SMILES,ID4 SMM,STK33 kin inh,p53 PUMA act
COc1cc(NC(=O)COc2cccc(C)c2)c(OC)cc1Cl,n,n,n
CCCCC/C=C\C/C=C\CCCCCCCC(=O)NCC(=O)O,+,n,x
O=C(CCSc1nc(-c2ccccc2)cs1)Nc1ccccc1,n,n,n
COc1cc(CNC23CC4CC(CC(C4)C2)C3)ccc1OCC(N)=O,+,n,n
CN(C)c1ccc(C(=C2C=CC(=[N+](C)C)C=C2)c2ccc(N(C)C)cc2)cc1,x,76,x
O=C(Nc1ccccc1C(=O)O)c1ccc(Br)c(S(=O)(=O)N2CCOCC2)c1,+,n,n
O=C(NCCc1c[nH]c2ccccc12)Nc1cccc2ccccc12,n,n,n
Cc1ccsc1C1C(C(=O)c2ccco2)C(=O)C(=O)N1Cc1ccco1 (stereo not drawn),n,n,n
CCCC(=O)n1nc(-c2ccccc2)nc1NCc1ccco1,n,n,n
Cc1cc(C)c(S(=O)(=O)NCC(=O)Nc2ccc(I)cc2)c(C)c1,n,n,n
OCC1OC(n2cnc3c(NC4CCCC4)ncnc32)C(O)C1O (stereo not drawn),n,x,n
COc1ccccc1-c1nnc(SCC(=O)Nc2ccc(Cl)cc2Cl)n1-c1ccccc1,n,n,n
Cc1cccc(C)c1Nc1c(-c2ccsc2)nc2sccn12,n,x,n
CCCNC(=O)N(C)C[C@@H]1Oc2ncc(-c3ccccc3)cc2C(=O)N([C@@H](C)CO)C[C@H]1C,x,x,n
CC(=O)Nc1ccc(OCC(=O)Nc2ccc(Cl)c(Cl)c2)cc1,n,n,65
O=C(Cn1cc(C(=O)c2cccs2)c2ccccc21)Nc1ccccc1,n,n,n
C[C@H]1CN([C@@H](C)CO)C(=O)c2cc(C3=CCCC3)cnc2O[C@@H]1CN(C)S(C)(=O)=O,n,x,n
COc1ccccc1OCC(=O)Nc1cccc(-c2nnc(-c3ccco3)o2)c1,n,n,62.2
CC(C)n1cnc2c(NCc3ccccc3)nc(NCCCO)nc21,x,x,n
O=C(COc1ccc(I)cc1)Nc1cc(C(=O)O)cc(C(=O)O)c1,+,n,n
C=CC(C)(CC/C=C(\C)C(O)CC=C(C)C)OC1OC(CO)C(O)C(O)C1O (stereo not drawn),x,n,n
Cc1cc(C)n2c(Nc3cccc(C(F)(F)F)c3)c(-c3ccc(O)cc3)nc2n1,n,x,n
Cc1ccc(C(=O)O)cc1S(=O)(=O)N(CCO)CCO,n,n,n
O=C(O)CCSc1nc(-c2ccccc2)c(-c2ccccc2)[nH]1,+,n,n
CN(C)C(=O)[C@]1(CCS(=O)(=O)c2ccccc2)N=C(c2ccc(OCCCO)cc2)O[C@@H]1c1ccccc1,+,n,x
SMILES,ID4 SMM,STK33 kin inh,p53 PUMA act
COc1ccc([N+](=O)[O-])cc1NC(=O)CN(c1ccc(C)cc1C)S(C)(=O)=O,n,n,n
O=C1c2cccc3cccc(c23)C(=O)N1OS(=O)(=O)c1cccc2cccnc12,n,n,n
Cn1c(SCC(=O)Nc2ccccc2C(F)(F)F)nnc1-c1ccc(F)cc1,n,n,n
COC(=O)c1cc(OC)c(OC)cc1NC(=O)CSc1nc2ccccc2o1,n,n,104.7
COc1cc(C)c2c(=O)cc(-c3ccccc3)oc2c1,n,n,85
C[C@@H]1CN([C@H](C)CO)C(=O)c2cc(NC(=O)CCCN(C)C)ccc2O[C@@H]1CN(C)C(=O)Nc1ccccc1,+,x,n
CCCc1cc(=S)sc(N)n1,n,x,n
C[C@@H]1CN([C@H](C)CO)C(=O)c2cc(C#Cc3cccnc3)cnc2O[C@H]1CN(C)Cc1cccnc1,n,x,n
O=C(COc1ccc(C2CCCCC2)cc1)Nc1cccc(-c2nc3ncccc3o2)c1,n,n,n
COC(=O)CCCCCCC(=O)Nc1ccc(C=O)cc1,n,x,x
Cc1[nH]c(=O)[nH]c(=O)c1NS(=O)(=O)c1ccc2c(c1)CCCC2,n,n,n
Cc1ccc(C(=O)Nc2ccccc2C(=O)N2CCN(c3ccccc3)CC2)cc1S(=O)(=O)N1CCCCC1,n,n,n
Cc1ccc(N(C(C)C(=O)Nc2cccc(C)c2C)S(C)(=O)=O)cc1 (stereo not drawn),n,n,n
COc1ccccc1N(CC(=O)Nc1c(C)cc(C)cc1C)S(C)(=O)=O,n,n,n
Cc1ccc(NC(=O)COc2ccc(C(C)(C)C)cc2)c([N+](=O)[O-])c1,n,n,n
COc1cccc(OCC(=O)Nc2cc([N+](=O)[O-])ccc2OC)c1,n,n,n
COc1ccccc1NC(=O)CSc1ccccn1,n,n,n
O=C(CSc1nnc(-c2cccnc2)n1-c1ccccc1)Nc1cc(C(F)(F)F)ccc1Cl,n,n,n
N#Cc1c(NC(=O)Cn2c(=O)oc3cc(Br)ccc32)sc2c1CCCC2,n,n,n
COc1ccc(/C=C/C(=O)c2cc(O)ccc2O)cc1,x,n,x
COc1ccc(NC(=O)C(Cc2ccccc2)N2C(=O)c3ccccc3C2=O)cc1 (stereo not drawn),n,n,n
COc1cc(NC(=O)C(C)Oc2ccc(Cl)cc2Cl)c(OC)cc1Cl (stereo not drawn),n,n,u
COc1cc(NC(=O)C(C)N2C(=O)C3CC=C(Cl)CC3C2=O)ccc1[N+](=O)[O-] (stereo not drawn),n,n,n
COc1cccc(NC(=O)C(C)N(c2cc(C)cc(C)c2)S(C)(=O)=O)c1 (stereo not drawn),n,n,n
CC(=O)O[C@H]1CC[C@@]2(C)C(CC[C@]3(C)C2C(=O)C=C2C4[C@@H](C)[C@H](C)CC[C@]4(C(=O)O)CC[C@]23C)C1(C)C (stereo partly drawn),x,n,x
SMILES,ID4 SMM,STK33 kin inh,p53 PUMA act
Cc1cc(OCC(=O)Nc2ccc(CC#N)cc2)ccc1[N+](=O)[O-],n,n,n
CNc1ccccc1C(=O)OC1OC(C)C(O)C(O)C1O (stereo not drawn),+,n,n
O=C1O[C@@H](c2ccccc2)[C@@H](c2ccccc2)N2[C@@H](c3ccccc3OCCO)[C@]3(C(=O)Nc4ccc(C#CCCO)cc43)[C@@H](C(=O)NC[C@H](O)c3ccccc3)[C@H]12,x,n,x
CC(C)N(Cc1nc(-c2ccc(Cl)cc2)no1)S(=O)(=O)c1ccc(F)cc1,n,n,n
OCCCn1c(-c2ccccc2)cn2c3ccccc3nc12,n,n,n
O=C(CSc1ncnc2sc(-c3ccccc3)cc12)NC1CCCCC1,n,n,n
CCOC(=O)c1c(-c2ccc(C)cc2)csc1NC(=O)C1COc2ccccc2O1 (stereo not drawn),n,n,n
CCc1ccccc1OCC(=O)Nc1sc2c(c1C(N)=O)CCCC2,n,n,n
COc1ccc(-c2nc3ccccc3s2)cc1NC(=O)COc1ccc(Br)cc1,n,n,79
O=C(COc1ccc2ccccc2c1Br)NCc1ccccn1,n,n,96
O=C1O[C@H](c2ccccc2)[C@H](c2ccccc2)N2[C@H]1[C@@H](C(=O)N1CCCCCCC1)[C@]1(C(=O)Nc3ccc(C#CCCO)cc31)[C@H]2c1ccccc1OCCO,n,22,x
Cn1cnc2nc(NCCO)nc(NCc3ccccc3)c21,n,n,n
